The values below come from the supplement of paper PMC10849652.

Of roughly 7,900 targets only a part is listed; those with a hit were picked by preference. About 0.6% of all pairs of compound and target were hits. Unmarked numbers belong to inactive results.

Sequence of AAK1 (Q2M2I8 whole entry, looked up): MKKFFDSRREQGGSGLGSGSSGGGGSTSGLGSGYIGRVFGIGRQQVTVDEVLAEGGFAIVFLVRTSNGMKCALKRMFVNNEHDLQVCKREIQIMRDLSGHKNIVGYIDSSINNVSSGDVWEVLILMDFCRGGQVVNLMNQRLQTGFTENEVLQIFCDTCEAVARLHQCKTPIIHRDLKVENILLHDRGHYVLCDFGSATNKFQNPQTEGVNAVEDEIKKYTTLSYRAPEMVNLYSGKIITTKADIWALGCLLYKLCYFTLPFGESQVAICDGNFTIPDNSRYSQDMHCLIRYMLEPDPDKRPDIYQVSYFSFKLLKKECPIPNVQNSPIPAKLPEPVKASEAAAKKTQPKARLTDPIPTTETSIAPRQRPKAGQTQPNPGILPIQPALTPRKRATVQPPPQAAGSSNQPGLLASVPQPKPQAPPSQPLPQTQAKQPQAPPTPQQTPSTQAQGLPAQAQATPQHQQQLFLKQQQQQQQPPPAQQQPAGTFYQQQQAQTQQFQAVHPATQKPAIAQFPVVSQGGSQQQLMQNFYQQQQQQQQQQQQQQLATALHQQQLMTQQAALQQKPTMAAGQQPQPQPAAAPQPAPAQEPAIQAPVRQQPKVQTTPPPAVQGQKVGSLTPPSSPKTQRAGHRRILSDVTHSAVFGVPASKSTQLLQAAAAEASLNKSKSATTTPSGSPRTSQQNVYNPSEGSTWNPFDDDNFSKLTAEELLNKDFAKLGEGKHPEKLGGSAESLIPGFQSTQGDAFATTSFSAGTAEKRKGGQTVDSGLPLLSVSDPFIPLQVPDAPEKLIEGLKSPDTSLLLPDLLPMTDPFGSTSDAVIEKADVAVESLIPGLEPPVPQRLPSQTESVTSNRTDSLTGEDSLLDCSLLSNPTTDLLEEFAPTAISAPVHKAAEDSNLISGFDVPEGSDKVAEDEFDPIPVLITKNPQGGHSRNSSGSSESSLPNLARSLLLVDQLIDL

The test deals with AAK1 (UniProt Q2M2I8). Put plainly: log2 fold change, soluble protein after heating vs DMSO (PISA); higher = thermal stabilisation; K562 cells, 10 uM, 30 min; active = over 0.2 and 3.5 SD of the protein, either way, in both replicates (recomputed). The method, boiled down:
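Soluble protein was defined as the supernatant after 21,000xg for 90 min. It came from K562 cells at 2×10^6 cells/mL given 10 μM compound for 30 min, heated in aliquots for 3 min across 48°C-58°C, pooled, and extracted in PBS with 0.5% NP-40 at 4°C, and was quantified by TMTpro 16plex LC-MS/MS with equalised channel sums. Thermal stability against control samples, from duplicates, is reported as log2 fold change.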
With `CNC(=O)c1ccc(Nc2ncc(C(F)(F)F)c(NCc3nccnc3N(C)S(C)(=O)=O)n2)cc1` [defactinib], the log2 fold change is -0.106.
As for `CCCCN(Cc1ccc(C(=O)NO)cc1)C(=O)Nc1ccccc1` [Nexturastat A], the log2 fold change was -0.021.
For `Cc1ccc(NC(=O)c2cccc(N(C)C)c2)cc1NC(=O)c1ccc(O)cc1`, the log2 fold change is 0.
Under `COc1cc2ncnc(Nc3ccc(F)c(Cl)c3)c2cc1OCCCN1CCOCC1` [gefitinib] stands -0.097.
Regarding `NC(=O)c1cnc(N[C@@H]2CCCC[C@@H]2N)nc1Nc1cccc(-n2nccn2)c1`, the log2 fold change was 0.055.
Under `C=CC(=O)N1CCC[C@@H](n2nc(-c3ccc(Oc4ccccc4)cc3)c3c(N)ncnc32)C1` [ibrutinib] stands 0.051.
As for `O=C(CCCCCCNC(=O)c1cnc(N(c2ccccc2)c2ccccc2Cl)nc1)NO` [citarinostat], the log2 fold change is -0.015.
Regarding `Cn1c2cc(S(C)=O)sc2c2cnn(Cc3cccc(N)c3)c(=O)c21` (stereo not given), the log2 fold change was -0.108.
Take `CCN(CC)Cc1ccc2cc(COC(=O)Nc3ccc(C(=O)NO)cc3)ccc2c1` [givinostat]: the log2 fold change is 0.042.
Regarding `Cc1cc(Nc2cc(N3CCN(C)CC3)nc(Sc3ccc(NC(=O)C4CC4)cc3)n2)n[nH]1` [tozasertib], the log2 fold change is 0.211.
`COc1cc(C(=O)O)ccc1NC(=O)[C@@H]1N[C@@H](CC(C)(C)C)[C@](C#N)(c2ccc(Cl)cc2F)[C@H]1c1cccc(Cl)c1F` [idasanutlin]: the log2 fold change is -0.129.
As to `Cc1ccc2c(=O)c3ccccc3n(CCCN)c2c1C`, the log2 fold change was -0.017.
Consider `O=C(Nc1cccc(Nc2ncc(Br)c(NCCc3cnc[nH]3)n2)c1)N1CCCC1`, for which the log2 fold change was 0.265.
Turning to `CN(CCOc1ccc(C[C@@H]2SC(=O)NC2=O)cc1)c1ccccn1` (racemic) [rosiglitazone], the log2 fold change is 0.04.
With `CCN(CCCOc1ccc2c(Nc3cc(CC(=O)Nc4cccc(F)c4)[nH]n3)ncnc2c1)CCOP(=O)(O)O` [barasertib], the log2 fold change is -0.034.
For the compound `CC(C)c1cnn2c(NCc3ccccc3)cc(NCCCCCCN)nc12`, the log2 fold change is -0.043.
Under `COC(=O)N[C@@H](C)CNc1nccc(-c2cn(C(C)C)nc2-c2cc(Cl)cc(NS(C)(=O)=O)c2F)n1` [encorafenib] stands -0.047; under `C/C(=N\NC(=O)c1cccc(S(=O)(=O)N2CCOCC2)c1)c1cc(Cl)ccc1O`, -0.055; under `Cc1cc(Nc2cc(CN3CCOCC3)c3nc(C)c(Cc4ccc(Cl)cc4F)n3n2)n[nH]1` [gandotinib], 0.091.
As for `CC(=O)c1cnc2ccc(-c3cc(Cl)c(O)c(Cl)c3)nc2c1N[C@H]1CC[C@H](CN(C)C)CC1`, the figure is 0.366; as for `Cc1ncc(-c2ccnc(Nc3ccc(S(C)(=O)=O)cc3)n2)n1C(C)C`, 0.219; as for `O=C1c2ccccc2-c2n[nH]c3cccc1c23`, 0.319.
Under `CCn1cc(-c2ccnc3[nH]c(-c4cccc(CN(C)C)c4)cc23)c(-c2ccc(NC(=O)N(C)C)cc2)n1` stands -0.141; under `CC[C@H](C)[C@H](NC(=O)[C@H]([C@@H](C)CC)N(C)C(C)=O)C(=O)N[C@H](C(=O)N[C@@H](CC(C)C)C(=O)[C@@]1(C)CO1)[C@@H](C)O` [epoxomicin], 0.031.
For the compound `CNCc1ccc(-c2[nH]c3cc(F)cc4c3c2CCNC4=O)cc1` [rucaparib], the log2 fold change is -0.013.
Regarding `CC(C)(C)Cn1c(N)nc2ccc(-c3[nH]c(C(C)(C)C)nc3-c3ccc(F)cc3)nc21` [ralimetinib], the log2 fold change was 0.04.
For `C[C@H](Nc1ncnc2nc[nH]c12)c1cc2cccc(Cl)c2c(=O)n1-c1ccccc1` [duvelisib], the log2 fold change is 0.186.
Take `CS(=O)(=O)c1ccc(-c2cnc(N)c(C(=O)Nc3ccccc3)n2)cc1`: the log2 fold change is 0.043.
As for `C[C@@H](N)c1ccc(C(=O)Nc2ccnc3[nH]ccc23)cc1`, the figure is 0.412 (active).
For the compound `NC1(Cc2ccc(Cl)cc2)CCN(c2ncnc3[nH]ccc23)CC1`, the log2 fold change is -0.085.
